Screens: PubChem BioAssay, National Center for Advancing Translational Sciences (NCATS)
DT40 TDP1 no CPT: qHTS for Inhibitors of human tyrosyl-DNA phosphodiesterase 1 (TDP1): qHTS in cells in absence of CPT. hit rate 15% among 420,000. DT40 Tdp1-/- hTDP1 cells, no CPT, ATP luminescence, 48 h. Potency, µM (series often up to 46.2 µM), most hits filed as inhibitors; note: nearly all actives have a fitted effect of over 55% in size
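Compound effects on proliferation are scored in DT40 Tdp1-/-;hTDP1 cells in the absence of CPT. ATP levels (CellTiter-Glo luminescence) are recorded after a ≥48 hr, 37 °C incubation.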
TDP1 cell CPT: growth inhibition of DT40 Tdp1-/-;hTDP1 cells with camptothecin (screen for TDP1 inhibitors); chicken DT40 Tdp1-/-;hTDP1 cells + 20 nM CPT, ATP luminescence, 48 h; hit rate 12% among 420,000; Potency, µM (series often up to 46.2 µM), usual class: inhibitors; note: nearly all actives have a fitted effect of over 55% in size
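Chicken DT40 Tdp1-/- cells complemented with human TDP1, 400 cells/well, exposed to compounds plus 20 nM camptothecin for at least 48 h at 37 C; viability read as ATP content by CellTiter-Glo luminescence.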
TDP1 inh: TDP1 (human) enzyme inhibition | Q9NUW8 | recombinant TDP1, AlphaScreen DNA substrate cleavage | Potency, µM (doses to about 130 µM), hits mostly inhibitors | hit rate 0.28% among 350,000; note: nearly all actives have a fitted effect of over 40% in size
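AlphaScreen read-out: signal falls as enzyme removes the 3' tyrosine-FITC from a 5'-biotinylated DNA oligo (15 nM, 5 min, RT). Enzyme was E. coli-made recombinant Tdp1 at 1 nM, exposed to compound for 15 min beforehand; beads 10 ug/ml, 10 min.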
ClpP mod: qHTS Assay for Activators of ClpP; ATP-dependent Clp protease proteolytic subunit (Bacillus subtilis (strain 168)), P80244; Potency, µM (titrated, usually from 57.5 µM); hit rate 1.9% among 340,000; purified B. subtilis ClpP, FRET peptide cleavage, 20 min; active = well fitted falling curve with a large enough effect; inconclusive = small, poorly fitted or top-dose-only effect; inactive = no such curve, though single readings can be large or run the other way; note: the source files actives as falling curves though it sought activators and does not explain the sign; nearly all actives have a fitted effect of over 65% in size
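Buffer: 100 mM Tris/HCl pH8, 100 mM KCl, 0.05% low protease BSA, 2.5% glycerol, 0.01% Tween-20. ClpP 10 microg/mL final; 20 min RT; delta FRET normalized to ADEP and DMSO controls.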
Of the large screens only hits and unclear results are named; the others gave an inactive call. Hits are enriched below; roughly 17% of the tested compounds scored in any of these assays. Unless noted, calls come from the whole dose curve; as a rule, active = well fitted curve in the direction sought with a large enough effect; inconclusive = small, poorly fitted or top-dose-only effect, or another doubt; inactive = no such curve, though single readings can be large; an effect the other way counts as inactive or inconclusive.

COc1ccccc1C(=O)Nc1ccccc1C(=O)OCc1cc(=O)n2ccsc2n1	none
Cc1cc(C)nc(NC(=S)NC(=O)c2ccccc2F)n1	none (no result: TDP1 inh, ClpP mod)
Cc1cc(=O)[nH]c(N/N=C/C(C)c2ccccc2)n1 (centres undefined)	DT40 TDP1 no CPT inconclusive, TDP1 cell CPT inconclusive (no result: ClpP mod)
COCC#Cc1ccc(C2NC(C(=O)O)CCC2C)cc1 (centres undefined)	none (no result: DT40 TDP1 no CPT, TDP1 cell CPT, ClpP mod)
O=C(Nc1ccccc1)Nc1nnc(CSCc2ccccc2Cl)s1	DT40 TDP1 no CPT inconclusive, TDP1 cell CPT 20.6µM
CCCN(CC(=O)Nc1ccccc1OC)C(=O)Cc1ccccc1F	none (no result: ClpP mod)
CCOC(=O)c1c(C)[nH]c(C(=O)N/N=C/c2cc([N+](=O)[O-])ccc2O)c1C	DT40 TDP1 no CPT 6.5µM, TDP1 cell CPT 6.5µM (no result: ClpP mod)
N#Cc1cnn(-c2ccccc2)c1NC(=O)CN1CCOCC1	none (no result: ClpP mod)
O=C(CCn1c2c(c3ccccc31)CCCC2)NNC(=O)c1ccccc1[N+](=O)[O-]	DT40 TDP1 no CPT 7.3µM, TDP1 cell CPT inconclusive
Cc1[nH]n(-c2ccc([N+](=O)[O-])cc2)c(=O)c1C=NCCN1CCN(C(=O)c2ccc(Br)cc2)CC1	DT40 TDP1 no CPT 14.6µM, TDP1 cell CPT 18.4µM
COc1ccc(-c2c(NC(C)=O)n(C)c3ccccc3c2=O)cc1	ClpP mod 25.1µM
Cc1ccc(/C=N/n2c(C)nnc2C)cc1	none
CCc1nc2sc3c(c2c(=O)n1NC(=O)CCl)CCCC3	DT40 TDP1 no CPT inconclusive, TDP1 cell CPT 21µM
CCC(C)NC(=O)Cn1c(=O)n(-c2ccc(OC)c(OC)c2)c(=O)c2ccccc21 (centres undefined)	none
O=S(=O)(NCC(Nc1ccc(Cl)cc1)c1ccccc1)c1ccccc1 (centres undefined)	DT40 TDP1 no CPT 16µM, TDP1 cell CPT inconclusive
COc1ccc(NC(NC(=O)c2cccnc2)C(Cl)(Cl)Cl)cc1 (centres undefined)	none (no result: ClpP mod)
O=C1CN2CCC1C/C2=C\c1ccnc2c(Cl)cccc12 (centres undefined)	DT40 TDP1 no CPT inconclusive, TDP1 cell CPT inconclusive
COc1cc(/C=C/c2nc(C#N)c(N3CCN(C)CC3)o2)cc(OC)c1OC	DT40 TDP1 no CPT 8.2µM, TDP1 cell CPT 8.2µM
CCN1CCN(c2ccc(NC(=O)c3ccc4c(c3)[nH]c(=O)n4Cc3ccc(OC)cc3)cc2)CC1	DT40 TDP1 no CPT inconclusive, TDP1 cell CPT 23µM
COc1cccc(-c2cncnc2NCCN2CCOCC2)c1	DT40 TDP1 no CPT 2.91µM, TDP1 cell CPT 0.82µM (no result: TDP1 inh, ClpP mod)
Cc1ccc(Oc2cc([N+](=O)[O-])cc3c2C(=O)Nc2ccccc2O3)cc1	DT40 TDP1 no CPT 15µM, TDP1 cell CPT inconclusive
OC1(c2ccc(Br)cc2)CCN(Cc2cccc(Br)c2)CC1	DT40 TDP1 no CPT inconclusive, TDP1 cell CPT 20.6µM
CCO[C@H]1OC(C(=O)NCc2nc3ccccc3[nH]2)=C[C@@H](c2csc3ccccc23)[C@@H]1CCCO	DT40 TDP1 no CPT 16µM, TDP1 cell CPT inconclusive
O=C(/C=C/c1ccc(O)cc1)c1ccc(NC2=C(N3CCCCC3)C(=O)c3ccccc3C2=O)cc1	DT40 TDP1 no CPT 1.6µM, TDP1 cell CPT 1.3µM
COc1ccc(S(=O)(=O)N2c3ccccc3NC(=O)CC2C)cc1 (centres undefined)	none
CCc1ccccc1NC(=O)Cn1nnc2sc3c(c2c1=O)CCC(C(C)(C)C)C3 (centres undefined)	DT40 TDP1 no CPT 14.6µM, TDP1 cell CPT 16.4µM
COc1ccccc1OCCn1cc(C(=O)c2cccs2)c2ccccc21	DT40 TDP1 no CPT 10µM, TDP1 cell CPT inconclusive
